Bioassay records as filed in PubChem.
Sampled rows, rich in hits. Any-hit rate of the full collection: about 2.2%.
BaF3 tox: reduces parental Ba/F3 cell viability, JAK2V617F counter-screen | 220,000 tested, 1.1% active | AID 1486 | inhibition, % at 5.6 µM | CellTiter-Glo ATP luminescence;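 active means inhibition above a per-campaign cutoff, the mean inhibition of all tested compounds plus 3 SD, cut at about 27% in these data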;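 further: 0% = DMSO wells and 100% = JAK Inhibitor I control wells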
IEC-6 cytotox: kills IEC-6 intestinal cells in KLF5 counter-screen; IEC-6 cytotoxicity, luminescence viability; inhibition, % at 5 µM; 290,000 tested, 0.78% active; in the data active means inhibition above about 22%;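 further: 0% = plate median of test compound wells and 100% = cytotoxic reference compound wells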
APP 5UTR inh: APP translation inhibition; inhibition, % at 2 µM; SH-SY5Y APP 5'UTR-luciferase reporter, luminescence; 190,000 tested, 0.82% active;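 active means inhibition above a set limit, derived from the sample mean plus 3 SD, cut at about 45% in these data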
KLF5 inh: kruppel-like factor 5 inhibition. AID 1700. 290,000 tested, 0.23% active. inhibition, % at 5 µM. DLD-1 KLF5 promoter-luciferase reporter, luminescence;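 active means inhibition above a per-plate limit of that plate's mean compound inhibition plus 3 SD, cut at about 60% in these data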;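 further: 0% = DMSO wells and 100% = LY294002 at 200 µM; higher means less KLF5 promoter-driven luciferase light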
aSyn 5UTR inh: 5' untranslated region of α-synuclein, MLPCN primary screen; 300,000 tested, 0.82% active; alpha-synuclein 5'UTR reporter, inhibitor activity; AID 1813; inhibition, % (tested at 7.5 µM); in the data active means inhibition above about 60%;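 further: H4 neuroglioblastoma cells stably carrying SNCA 5'UTR luciferase fusion; 0% = DMSO wells and 100% = positive control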
Ba/F3 V617F tox: reduce viability of Ba/F3 cells dependent on JAK2V617F | Ba/F3 EpoR-JAK2V617F viability, ATP luminescence | 220,000 tested, 1.1% active | inhibition, % at 5.6 µM | AID 1446;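 active means inhibition above the campaign mean plus 3 SD over all tested compounds, cut at about 24% in these data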;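 further: cytokine-independent growth of Ba/F3 cells driven by EpoR plus mutant JAK2; 0% = DMSO-treated cells and 100% = JAK inhibitor I control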
An asterisk follows results filed as active; / = no result given.

SMILES | BaF3 tox | IEC-6 cytotox | APP 5UTR inh | KLF5 inh | aSyn 5UTR inh | Ba/F3 V617F tox
CCNC(=S)N=Nc1c(O)n(Cc2ccc(Cl)cc2)c2ccccc12 | 2 | -4 | 0 | -17 | -25 | -1
COc1ccccc1C(=O)NC(CCSC)C(=O)NCCCSc1ccccc1 (configuration not stated) | / | / | / | / | -5 | /
O=C(Cn1cnc2c(oc3nc4c(cc32)CCCC4)c1=O)Nc1cccc(Cl)c1 | / | 2 | / | 6 | 66* | /
CCC(=O)N/C(N)=N/c1nc(C)c2cc(OC)ccc2n1 | 27* | 3 | -27 | -35 | -107 | 23
Cn1c(Cc2ccccc2)[n+](C)c2ccccc21 | 69* | -2 | 14 | -8 | -16 | 67*
CN(/N=C/c1ccc(O)cc1O)c1ncc(C(F)(F)F)cc1Cl | 3 | 1 | / | -1 | 7 | -2
COc1ccc(C(=O)Nc2ccc3[nH]c(-c4cccc(OC)c4)cc(=O)c3c2)cc1 | 5 | 4 | 91* | 5 | -5 | 0
OC1(c2cccs2)CN(c2ccc(Br)cc2)C2=[N+]1CCCS2 (configuration not stated) | -4 | -5 | / | -6 | -25 | -2
Fc1ccc(Oc2ccnc(Cl)n2)c(Cl)c1 | / | / | / | / | -31 | /
COc1ccc2c(c1)[N+](C)(C)C(C)(C)C=C2C | 47* | -1 | 10 | 7 | -7 | 26*
COc1ccccc1C(CCNCc1ccccc1)c1ccc(OC(C)C)cc1 (configuration not stated) | / | 15 | / | 16 | 28 | /
O=C(C[N+]1(CC#Cc2ccccc2)CCOCC1)c1ccc(Cl)cc1 | 5 | 9 | -27 | 1 | -15 | 6
O=C1CSc2ccc(C(=O)Nc3cccc(S(=O)(=O)Nc4ccc(Br)cc4)c3)cc2N1 | 44* | 4 | 7 | 8 | -1 | 17
CN(CC1CCCN(CCc2cccc(C(F)(F)F)c2)C1)C(=O)c1cc2ccccc2o1 (configuration not stated) | / | 7 | / | -4 | 8 | /
COC(=O)c1ccc(OS(=O)(=O)N(C)C)cc1 | 36* | 3 | -27 | -27 | -88 | -2
O=C(Nc1ccccc1N1CCOCC1)c1ccc([N+](=O)[O-])o1 | / | 9 | / | -10 | -45 | /
CC1(C)CC(=O)C(C(=S)Nc2ccccc2)=C(NCCN2CCOCC2)C1 | 35* | -6 | -6 | -15 | 22 | 0
COc1ccc2oc(=O)c(C(=O)OCc3ccccc3)cc2c1 | / | -2 | / | -18 | -32 | /
Cc1ccc(C(=O)C[n+]2cccc3cc(C)ccc32)cc1 | 70* | 2 | 10 | -11 | 1 | 5
O=C(NNC(=O)C1CCN(c2ncccn2)CC1)c1ccc(Cl)cc1 | 90* | 6 | -23 | 3 | 6 | 5
CCCCN(C)CCNC(=O)CCn1nc(-c2ccc(Cl)cc2)ccc1=O | / | 3 | / | -42 | 7 | /
NS(=O)(=O)c1ccc(CCNC(=O)CCc2nc3sc4c(c3c(=O)[nH]2)CCCC4)cc1 | / | / | / | / | 10 | /
CC1Cc2ccccc2N1C1=CC(=O)CCC1 (configuration not stated) | 66* | 3 | -36 | -14 | -18 | 54*
CCN(CC)C1=CC(=[N+]2CCCC2)CC(C)(C)C1 | 63* | 6 | -1 | -15 | -4 | 74*
COc1cccc(/C=N/Nc2snc(SC)c2C#N)c1O | 11 | 7 | -60 | -83 | -157 | 5
SMILES | BaF3 tox | IEC-6 cytotox | APP 5UTR inh | KLF5 inh | aSyn 5UTR inh | Ba/F3 V617F tox
C/C(=N\NC(=O)c1cc2ccccc2cc1O)c1ccccn1 | / | 0 | / | 27 | 88* | /
O=c1cc(CN2CCN(c3ccccc3F)CC2)c2cc(O)c(-c3ccccc3)cc2o1 | 1 | 5 | -24 | -18 | -33 | 2
COc1ccc(/C=N/OCc2ccc(Br)cc2)c(OC)c1 | / | 8 | / | -9 | -38 | /
O=C(c1ccc(C(F)(F)F)cc1)C1CCCN(C(=O)CCc2ccncc2)C1 (configuration not stated) | / | -5 | / | -23 | -7 | /
CC(=O)N1/C(=C/c2ccc(N(C)C)cc2)C(=O)c2ccccc21 | -8 | 21 | 81* | 21 | -48 | 2
NS(=O)(=O)c1ccc(NC(=O)COC(=O)C2CC(=O)N(Cc3ccccc3)C2)cc1 (configuration not stated) | 1 | 1 | -8 | -10 | 1 | 2
CCN1CCN(C(CNS(=O)(=O)c2ccc(F)cc2)c2cccnc2)CC1 (configuration not stated) | / | -3 | / | -33 | 4 | /
c1ccc(-c2ccccc2OCCOCCN2CCc3ccccc3C2)cc1 | 47* | 7 | -12 | 3 | -34 | -3
CCN(CC)S(=O)(=O)c1ccc(Oc2ccc(S(=O)(=O)N(CC)CC)cc2)cc1 | 40* | -1 | 0 | -18 | 14 | 33*
NS(=O)(=O)c1ccc(CCNc2ncnc3sccc23)cc1 | 43* | 1 | 17 | -30 | -18 | 33*
CN(C(=O)COC(=O)c1nc(Cl)c(Cl)c(Cl)c1Cl)C1CCS(=O)(=O)C1 (configuration not stated) | 7 | 2 | 59* | -24 | -210 | -2
CC(=O)Nc1ccc(SCC(=O)c2cc(C)n(Cc3cccs3)c2C)cc1 | 7 | 5 | -112 | -1 | 68* | 1
Cc1cc(N2CCN(C)CC2)ccc1NC(=O)c1c2c(nc3ccccc13)CCN(Cc1ccccc1)C2 | 7 | 3 | 12 | 2 | 92* | 10
COc1cccc(N2CCN(C(=O)c3oc4ccccc4c3NC(=O)Cc3ccc(OC)c(OC)c3)CC2)c1 | / | 0 | / | -13 | 19 | /
CC1CC(C)CN(CCCNC(=O)CN2C(=O)c3cccnc3Oc3ccc(Cl)cc32)C1 (configuration not stated) | / | -3 | / | 0 | -15 | /
CN1/C(=C\C=[N+](C)c2ccccc2)C(C)(C)c2ccccc21 | 66* | 5 | 10 | -21 | 16 | 75*
O=C(C[n+]1cc(-c2ccc(Cl)cc2)n2c1CCCCC2)c1ccccc1 | 43* | -6 | / | -22 | -44 | 28*
Cn1c(Oc2ccc(Cl)c3cccnc23)nc2c1c(=O)n(Cc1ccccc1Cl)c(=O)n2C | 94* | 0 | -6 | -11 | / | -2
CCn1nc(C(=O)Nc2cc(Cl)ccc2-n2cncn2)c2ccccc2c1=O | / | / | / | / | 2 | /
c1ccc2[nH]c(-c3cnco3)cc2c1 | / | 9 | / | -42 | 16 | /
CC(=O)Nc1cccc(Oc2ncnc3scc(-c4ccc(C(C)C)cc4)c23)c1 | 5 | 26* | 2 | -49 | 48 | 1
O=C1CN(C(=O)c2ccccc2)c2ccccc2N1 | 2 | 11 | -11 | -18 | 19 | 1
NC(=O)CC(NC(=O)Cc1ccc(Cl)cc1)c1ccc(NC2CCCCCCC2)c([N+](=O)[O-])c1 (configuration not stated) | / | 2 | / | -1 | 9 | /
O=C(N/N=C/c1c[nH]c2ccccc12)c1cc(-c2ccc(-c3ccccc3)cc2)n[nH]1 | 3 | -6 | -70 | -67 | -146 | -2
CCC(C)Nc1nc(N)c([N+](=O)[O-])c(Nc2cc(OC)ccc2OC)n1 (configuration not stated) | -1 | 6 | / | 6 | 97* | 1
